A short description of experiment [1]: Cell Viability - SH-SY5Y (AID 544).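 Further: cells exposed to compound for 40 hours; 0% = DMSO alone and -100% = 100 µM tamoxifen; nearly all actives have a fitted effect of over 55% in size.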 As to conditions: SH-SY5Y neuroblastoma cell viability; viability change, negative = cytotoxic: at 92.2 µM (top of the series). The procedure, abridged:
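Luminescent ATP read-out (CellTiter-Glo) measures loss of viable SH-SY5Y neuroblastoma cells after 40 hr compound exposure at 37 °C. AC50 values derive from standard Hill modelling of qHTS concentration-response data.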

Experiment [2] can be described thus: Cellular Toxicity (caspase-3) SHSY5Y (AID 657). The procedure, abridged: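 SH-SY5Y human neuroblastoma cells, 1500/well, exposed to compound for 16 hours at 37 °C in complete medium. Caspase-3/7 activity read by Caspase-Glo luminescence after 1 hr at room temperature, normalized to DMSO and 10 uM staurosporine; AC50 from Hill fit.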
Experiment [3] in a line: Cellular Toxicity (caspase-3) H-4-II-E (AID 663).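 Further: cells exposed to compound for 16 hr before readout; 0% = DMSO basal and 100% = 100 µM tamoxifen.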 As to conditions: Potency: caspase-3 activation. The procedure, abridged: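 Rat hepatoma H-4-II-E cells (1500/well) plated 5 hr, then exposed to compound titrations for 16 hr at 37 °C. Caspase-Glo 3/7 luminescence read after 20 min at RT; data normalized to DMSO and 100 uM tamoxifen, AC50 from Hill fits.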
Experiment [4] in a line: Cellular Toxicity (caspase-3) N2a (AID 665).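 Further: compound exposure lasted 16 h at 37 °C before readout.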 The procedure, abridged:
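N2a cells, 1500/well, 5 h settle at 37 °C; cpd 16 h, 37 °C; Caspase-Glo 3/7, 1 h RT; luminescence. Norm: DMSO = 0, 10 uM staurosporine = 100%. AC50, Hill fit.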

A short description of experiment [5]: MultiTox-Fluor Cytotoxicity Assay - LYMP1-002 - Dead Cells (AID 960). Further: nearly all actives have a fitted effect of over 60% in size. In short, it runs like this:
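LYMP1-002 cells 2500/well; 5 hr 37 C pre-incubation; compound 16 hr 37 C; MultiTox-Fluor reagent 60 min RT; dead-cell fluor Ex/Em 485/520. Norm. to DMSO (0%) vs 15 uM tetraoctylammonium bromide (100%); Hill AC50.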

A short description of experiment [6]: Cell Viability - LYMP2-002 (AID 977).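 Further: compound exposure lasted 24 h at 37 °C; plate controls were DMSO only for no effect and 92 µM tetraoctylammonium bromide for full effect.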 The procedure, abridged:
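Human lymphoblastoid LYMP2-002 cells, 2500 per well, exposed to compounds for 24 h at 37 C in complete medium; viability read as intracellular ATP by CellTiter-Glo luminescence, AC50 from Hill fits.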

Experiment [7] can be described thus: Cell Viability - LYMP2-006 (AID 978). Further: on the % scale 0 is the no-effect control and ±100 the full control effect; nearly all actives have a fitted effect of over 60% in size. In short, it runs like this:
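Human lymphoblastoid cells (LYMP2-006), 2500/well in complete medium, were treated with compound for 24 hr at 37 C. Cellular ATP was read by CellTiter-Glo luminescence after 30 min, and AC50 values came from Hill-equation fits of concentration-response data.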

A short description of experiment [8]: Cell Viability - LYMP2-014 (AID 983).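 Further: plate controls were DMSO only for no effect and 92 µM tetraoctylammonium bromide for full effect; nearly all actives have a fitted effect of over 50% in size.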 The procedure, abridged:
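Luminescent ATP signal (CellTiter-Glo, 30 min at room temperature) serves as the viability read-out after 24 hr compound exposure at 37 C. Cells were seeded at 2500 per well and settled 5 hr beforehand.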

A short description of experiment [9]: Cell Viability - LYMP2-016 (AID 984). Further: on the % scale 0 is the no-effect control and ±100 the full control effect; nearly all actives have a fitted effect of over 55% in size. In short, it runs like this: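 Human lymphoblastoid LYMP2-016 cells, 2500 per well, treated with compounds for 24 h at 37 C. Viability read as intracellular ATP by CellTiter-Glo luminescence after 30 min at room temperature; AC50 from Hill fits of concentration-response.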
Experiment [10] can be described thus: Cell Viability - LYMP1-002 - Assay at 24 hr (AID 993). Further: on the % scale 0 is the no-effect control and ±100 the full control effect. In short, it runs like this:
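Cells plated 2500/well, 5 hr 37 C; compounds added, 24 hr 37 C; CellTiter-Glo added, 30 min RT; luminescence read. Tetraoctylammonium bromide positive control. Hill-equation AC50.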

A short description of experiment [11]: qHTS assay for small molecule agonists of retinoid X receptor alpha signaling (AID 588544; calls by dose curve;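 on activation: 0% = DMSO basal wells and 100% = reference agonist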). The conditions noted are these: HEK293T RXRa-UAS-bla, beta-lactamase reporter, 18 h; 530 nm emission. In general terms: qHTS replaces the single test concentration by a dilution series.
Experiment [12] addresses Retinoic acid receptor RXR-alpha (Homo sapiens) (UniProt P19793). The description is as above.
In experiment [13] the target is Tumor necrosis factor (Homo sapiens) (UniProt P01375). Briefly: qHTS assay to identify small molecules that stimulate Tumor Necrosis Factor-alpha (TNF-alpha) secretion (AID 651757; active means well fitted curve in the direction sought with a large enough effect in the signal ratio; the % refers to the signal ratio; further: 0% is about no effect). The procedure, abridged:
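Read-out is HTRF, a TR-FRET sandwich of cryptate- and XL665-labeled anti-TNF-alpha antibodies detecting cytokine secreted by THP-1 cells. Cells had been incubated with test compounds at 37 C for 17 hrs beforehand.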

Experiment [14] in a line: qHTS assay for small molecule antagonists of the retinoid-related orphan receptor gamma (ROR-gamma) signaling pathway - cell viability counter screen (AID 720652; active means well fitted curve in the direction sought with a large enough effect in the repeat runs; an effect the other way counts as inactive or inconclusive;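 further: compound exposure lasted 16 hr before ATP read; on the % scale 0 is the no-effect control and ±100 the full control effect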). The procedure, abridged:
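Luminescence from CellTiter-Glo after 30 min at room temperature reported cellular ATP as the cytotoxicity measure. Cells were the CHO reporter line with doxycycline-induced ROR-gamma expression, exposed to compound for 16 hr at 37 C.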

Experiment [15] is described as follows: qHTS assay for small molecule activators of the human pregnane X receptor (PXR) signaling pathway (AID 720659; call rule not given here; further: 0% is about no effect).
Experiment [16] can be described thus: Cell Viability - HepG2 (AID 433; calls by dose curve;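 further: potency means the concentration at half of the fitted maximal effect; cells exposed to compound for 40 hours; potency for ATP loss meaning cytotoxicity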). As to conditions: qHTS. The procedure, abridged: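 HepG2 cells, 1500 per well, treated 40 hr at 37 °C in complete medium; viability from intracellular ATP by CellTiter-Glo luminescence. Normalized to DMSO and 100 uM tamoxifen; AC50 from Hill fit of qHTS concentration-response.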
Experiment [17] in a line: Cellular Toxicity (caspase-3) Renal Proximal Tubule (AID 667).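 Further: cells exposed to compound for 16 hours at 37 °C before detection; 0% = DMSO basal and 100% = 10 µM staurosporine.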 The procedure, abridged:
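Freshly isolated primary rat kidney proximal tubule cells, 1000/well, treated 16 hr at 37 °C, then Caspase-Glo 3/7 luminescence after 1 hr. Normalized to DMSO and 10 uM staurosporine; AC50 from Hill fit.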

The nature of experiment [18]: MultiTox-Fluor Cytotoxicity Assay - LYMP1-001 - Live Cells (AID 947).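 Further: 0% = DMSO only and full inhibition = tetraoctylammonium bromide control.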
Experiment [19] has as its target Voltage-gated inwardly rectifying potassium channel KCNH2 (Homo sapiens) (UniProt Q12809). Briefly: qHTS Assay for Small Molecule Inhibitors of the Human hERG Channel Activity (AID 588834).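 Further: top concentration of the series differs between compounds; on the % scale 0 is the no-effect control and ±100 the full control effect; lower thallium flux fluorescence means stronger hERG block; nearly all actives have a fitted effect of over 50% in size.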 The procedure, abridged: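 U2OS cells BacMam-transduced with hERG, 2000 cells/well, compound ~10 min at 37 °C before stimulation buffer. FluxOR thallium flux fluorescence read kinetically on FDSS; decrease indicates block; AC50 from Hill fits.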

Experiment [20] in a line: qHTS assay for cell viability of HEK293 cells (AID 743288). Further: on the % scale 0 is the no-effect control and ±100 the full control effect; nearly all actives have a fitted effect of over 50% in size. The conditions noted are these: ATP luminescence (CellTiter-Glo), 18 h, stronger effect = lower value. In short, it runs like this: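 Parental HEK293 cells, 2,000 per well, preincubated at least 5 h at 37 C, then exposed to compounds in DMSO for 18 h at 37 C. Viability by CellTiter-Glo ATP luminescence after 30 min at room temperature.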

“And” between values parts separate entries of the source, which are not always exact repeats. Identical values can stand only once. Results filed as inconclusive are left out. The source made the active and inactive calls. Unless noted, the call rests on the fitted dose curve; in most records, active means well fitted curve in the direction sought with a large enough effect; inconclusive means small, poorly fitted or top-dose-only effect, or another doubt; inactive means no such curve, though single readings can be large; an effect the other way counts as inactive or inconclusive.

Voltage-gated inwardly rectifying potassium channel KCNH2 (Homo sapiens), sequence (Q12809 whole entry, looked up): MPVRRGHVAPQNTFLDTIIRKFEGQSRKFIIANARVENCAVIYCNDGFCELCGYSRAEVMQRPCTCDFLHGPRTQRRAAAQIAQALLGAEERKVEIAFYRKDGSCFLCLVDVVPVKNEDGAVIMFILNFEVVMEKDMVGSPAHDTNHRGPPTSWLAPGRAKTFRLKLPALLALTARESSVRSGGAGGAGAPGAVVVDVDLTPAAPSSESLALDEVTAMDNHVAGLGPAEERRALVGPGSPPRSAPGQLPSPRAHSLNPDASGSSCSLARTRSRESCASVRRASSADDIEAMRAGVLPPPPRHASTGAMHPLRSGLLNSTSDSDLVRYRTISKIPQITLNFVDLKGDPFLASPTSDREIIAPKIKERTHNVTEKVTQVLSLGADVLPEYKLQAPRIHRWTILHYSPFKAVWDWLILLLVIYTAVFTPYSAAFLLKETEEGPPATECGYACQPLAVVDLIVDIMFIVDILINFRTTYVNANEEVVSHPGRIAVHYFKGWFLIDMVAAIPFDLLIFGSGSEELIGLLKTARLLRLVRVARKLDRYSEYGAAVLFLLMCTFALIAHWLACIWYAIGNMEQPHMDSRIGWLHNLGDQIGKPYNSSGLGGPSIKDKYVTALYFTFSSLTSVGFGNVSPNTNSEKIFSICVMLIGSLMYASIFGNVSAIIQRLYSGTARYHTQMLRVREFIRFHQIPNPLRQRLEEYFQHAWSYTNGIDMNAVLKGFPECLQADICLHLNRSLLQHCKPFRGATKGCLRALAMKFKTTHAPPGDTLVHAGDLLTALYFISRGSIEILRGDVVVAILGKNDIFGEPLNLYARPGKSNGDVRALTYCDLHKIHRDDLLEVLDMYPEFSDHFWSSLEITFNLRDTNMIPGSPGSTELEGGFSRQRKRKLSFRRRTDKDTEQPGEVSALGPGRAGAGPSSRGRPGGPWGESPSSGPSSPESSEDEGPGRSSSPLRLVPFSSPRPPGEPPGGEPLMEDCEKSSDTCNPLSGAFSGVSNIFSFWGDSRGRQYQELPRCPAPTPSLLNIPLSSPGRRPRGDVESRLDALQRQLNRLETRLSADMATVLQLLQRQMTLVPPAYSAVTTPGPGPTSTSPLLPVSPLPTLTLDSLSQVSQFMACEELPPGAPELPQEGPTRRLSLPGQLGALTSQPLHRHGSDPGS
Tumor necrosis factor (Homo sapiens), sequence (P01375 whole entry, looked up): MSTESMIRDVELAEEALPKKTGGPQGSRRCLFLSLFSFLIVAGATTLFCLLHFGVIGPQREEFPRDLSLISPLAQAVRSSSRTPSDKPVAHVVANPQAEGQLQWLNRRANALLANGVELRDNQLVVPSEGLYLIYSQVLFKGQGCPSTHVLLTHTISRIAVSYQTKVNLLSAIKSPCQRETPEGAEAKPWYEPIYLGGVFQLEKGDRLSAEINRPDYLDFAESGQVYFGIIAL
Retinoic acid receptor RXR-alpha (Homo sapiens), sequence (P19793 whole entry, looked up): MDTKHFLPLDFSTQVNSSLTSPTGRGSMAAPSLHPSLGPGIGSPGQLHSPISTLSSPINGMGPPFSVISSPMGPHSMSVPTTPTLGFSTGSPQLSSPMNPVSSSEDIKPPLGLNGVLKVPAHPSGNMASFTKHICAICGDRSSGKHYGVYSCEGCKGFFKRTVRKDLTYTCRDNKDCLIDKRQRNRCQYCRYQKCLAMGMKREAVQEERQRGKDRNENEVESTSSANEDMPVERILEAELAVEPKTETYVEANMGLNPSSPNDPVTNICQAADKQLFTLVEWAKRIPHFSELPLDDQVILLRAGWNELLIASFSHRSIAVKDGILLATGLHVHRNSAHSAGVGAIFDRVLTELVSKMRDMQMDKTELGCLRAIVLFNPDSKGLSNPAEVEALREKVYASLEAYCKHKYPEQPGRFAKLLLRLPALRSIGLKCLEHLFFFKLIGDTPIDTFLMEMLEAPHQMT

For `O=C(O)c1cc(Cl)ccc1Cl`, the Potency entry in experiment [1], in experiment [3], in experiment [5], in experiment [6], in experiment [7] and in [8] was “inactive” in each case. The Potency result in [9], in experiment [10] and in experiment [14] was “inactive” throughout. Also, the molecule was classed as inactive in experiment [2], in [4], in experiment [12], in [13] and in experiment [15]. For the same molecule, the max response in experiment [11] was -6.74%.
`Cc1ccc([N+](=O)[O-])cc1`: the Potency in [16] is > 92 µM (inactive). In addition, the Potency entry in experiment [1], in [3], in experiment [5], in experiment [6], in experiment [7] and in experiment [8] was “inactive” each time. Also, the Potency entry in experiment [9], in experiment [10], in experiment [19] and in [14] was “inactive” each time. The molecule was called inactive in experiment [2], in experiment [4], in [17], in experiment [18], in experiment [12] and in experiment [13]. In experiment [15], the call was inactive. In experiment [11], the max response is -18.4%.
For `Cc1cc(-c2cc(C)c(N)c(C)c2)cc(C)c1N`, the Potency in [16] was > 92 µM (inactive). The Potency entry in experiment [1], in experiment [3], in experiment [6], in experiment [7], in experiment [8] and in experiment [9] was “inactive” each time. The Potency result in experiment [10] and in [14] was “inactive” throughout. In addition, the molecule was called inactive in experiment [2], in experiment [4], in [18], in [12] and in experiment [15]. Moreover, the max response in experiment [11] is -7.36%; in [20], 7.5% (inactive).
In the case of `Nc1ccc(Cc2ccc(N)cc2)cc1`, the Potency in experiment [16] is > 92 µM (inactive). Moreover, the Potency entry in experiment [1], in experiment [3], in [5], in [6], in [7] and in experiment [8] was “inactive” throughout. The Potency result in experiment [9], in [10], in [19] and in experiment [14] was “inactive” in each case. The result in [2], in experiment [4], in experiment [17], in experiment [18], in [12] and in [15] was inactive. Besides, the max response in [11] is 7.13%; in experiment [20], 9.53% (inactive) and -1.85% (inactive).
As to `CCN(N=O)C(N)=O`, the Potency in experiment [16] was > 92 µM (inactive). Moreover, the Potency entry in experiment [1], in experiment [5], in [6], in [7], in experiment [8] and in experiment [9] was “inactive” in each case. For the same molecule, the Potency result in [10], in experiment [19] and in experiment [14] was “inactive” in each case. For the same molecule, the result in [2], in [18], in experiment [12], in experiment [13] and in experiment [15] was inactive. Further, the max response in experiment [11] was -12%; in experiment [20], 9% (inactive).
With `COC(C)(C)C`, the Potency entry in experiment [1], in [5], in experiment [6], in experiment [7], in experiment [8] and in experiment [9] was “inactive” in each case. Further, the Potency result in experiment [10], in experiment [19] and in [14] was “inactive” throughout. Also, the call in experiment [2], in [4], in [17], in [18], in [12] and in experiment [13] was inactive. Moreover, the outcome in experiment [15] was inactive. Moreover, the max response was 9.16% in experiment [11] and -5.4% (inactive) in experiment [20].
On to `Cc1cc(Cl)ccc1O`, for which the Potency result in [1], in [3], in experiment [5], in experiment [6], in experiment [7] and in [8] was “inactive” each time. Moreover, the Potency entry in [10] and in experiment [14] was “inactive” throughout. Also, the molecule was classed as inactive in experiment [2], in [4], in [17], in [18], in experiment [12] and in [13]. Besides, the call in [15] was inactive. In addition, the values for the max response in [11] and in [20] were -4.59% and -5.93% (inactive), respectively.
On to `ClC(Cl)C(Cl)Cl`, for which the Potency in experiment [16] is > 92 µM (inactive). Moreover, the Potency entry in experiment [1], in [3], in experiment [5], in experiment [6], in experiment [7] and in experiment [8] was “inactive” throughout. The Potency result in experiment [9], in [10], in [19] and in experiment [14] was “inactive” each time. In addition, the call in [2], in [4], in [17], in experiment [18], in experiment [12] and in experiment [13] was inactive. For the same molecule, the outcome in experiment [15] was inactive. The max response in experiment [11] is -4.19%; in experiment [20], -11.3% (inactive).
For `Nc1ccc([N+](=O)[O-])cc1N`, the Potency in experiment [16] is > 92 µM (inactive). Moreover, the molecule was called inactive in experiment [2], in experiment [4], in experiment [17], in [18] and in [12]. In addition, the Potency entry in experiment [3], in experiment [5], in experiment [6], in experiment [7], in [9] and in experiment [19] was “inactive” in each case. Moreover, the Potency result in [14] is “inactive”. Besides, the max response in experiment [11] was -12.1%; in [20], 7.69% (inactive) and 2.35% (inactive).
`Nc1ccc(-c2ccccc2)cc1`: the Potency in experiment [16] was > 92 µM (inactive). Moreover, the Potency entry in [1], in [3], in experiment [5], in [6], in experiment [7] and in experiment [8] was “inactive” each time. The Potency result in [9], in [19] and in [14] was “inactive” in each case. The result in experiment [2], in experiment [4], in experiment [17], in [12], in experiment [13] and in experiment [15] was inactive. Moreover, the max response is 9.85% in [11] and -6.92% (inactive) in experiment [20].
`C/C=C/CC#N`: the Potency entry in [1], in [5], in experiment [6], in experiment [7], in experiment [8] and in experiment [9] was “inactive” in each case. For the same molecule, the Potency entry in experiment [19] and in [14] was “inactive” each time. Further, the molecule was called inactive in [4], in experiment [17], in experiment [18], in [12], in [13] and in experiment [15]. Moreover, the max response was -10.7% in experiment [11] and -10.8% (inactive) in [20].

The values above are taken from PubChem BioAssay (NCATS).
